Shown are actives, neighbours in structure and some others; about 2% of the full set was active somewhere.
ARNT-TACC3 inh: disruptors of human ARNT/TACC3 interaction; Q9Y6A5; AlphaScreen His-ARNT PAS-B/GST-TACC3 binding, luminescence; TACC3 fragment carries E629A point mutation; inhibition, % at 9.99 µM; hit rate 0.66% among 390,000; AID 623870;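 active means mean inhibition of replicates at least 50% and at least half of replicates each reaching 50%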;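 further: 0% = complete ARNT plus TACC3 wells and 100% = ARNT alone without TACC3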
Neddyl block: inhibitors of human cullin neddylation. P61081+Q13564. TR-FRET cullin neddylation, biochemical. inhibition, % at 25 µM. hit rate 0.58% among 360,000. AID 651699; in the data active means inhibition above about 36%
DAGLB inhibitor: diacylglycerol lipase beta (human) inhibition | Q8NCG7 | HEK293T DAGLB membrane lysate, EnzChek fluorogenic substrate | inhibition, % at 5.17 µM | hit rate 0.059% among 340,000 | AID 504411; in the data active means inhibition above about 34%;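 further: 0% = enzyme with vehicle and 100% = wells lacking enzyme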
NadD inh: blocks S. aureus nicotinate mononucleotide adenylyltransferase | hit rate 0.78% among 360,000 | AID 602399 | inhibition, % at 20 µM | purified NadD enzyme, colorimetric absorbance read-out; in the data active means inhibition above about 26%
sPLA2-III inh: Inhibits HGIII-sPLA2 liposome hydrolysis, primary screen. Q9NZ20. QFRET BODIPY PC-A2 liposome hydrolysis, fluorescence. inhibition, % at 12.2 µM. hit rate 0.56% among 370,000;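 active means inhibition above mean plus 3 SD of compounds lying within the high and low control bounds, cut at about 19% in these data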;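 further: 0% = median of test compound wells and 100% = no enzyme DMSO wells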
Target sequence (Q9NZ20 whole entry, looked up): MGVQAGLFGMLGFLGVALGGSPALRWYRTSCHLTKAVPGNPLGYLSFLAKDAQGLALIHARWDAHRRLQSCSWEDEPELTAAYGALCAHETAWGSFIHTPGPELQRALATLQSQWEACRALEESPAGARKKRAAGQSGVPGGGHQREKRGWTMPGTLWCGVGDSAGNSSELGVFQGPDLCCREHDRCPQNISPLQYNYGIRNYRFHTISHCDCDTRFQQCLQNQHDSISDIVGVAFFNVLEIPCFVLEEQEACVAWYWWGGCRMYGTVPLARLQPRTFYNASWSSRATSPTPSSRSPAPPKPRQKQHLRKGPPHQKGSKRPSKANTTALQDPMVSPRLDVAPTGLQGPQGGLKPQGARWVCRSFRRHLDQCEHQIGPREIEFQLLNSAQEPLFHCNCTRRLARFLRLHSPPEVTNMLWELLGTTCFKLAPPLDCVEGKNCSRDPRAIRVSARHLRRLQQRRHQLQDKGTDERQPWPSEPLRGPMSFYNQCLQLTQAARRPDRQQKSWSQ
Numbers without * were called inactive; . = no result shown; + = active, no number.

SMILES | ARNT-TACC3 inh | Neddyl block | DAGLB inhibitor | NadD inh | sPLA2-III inh
COCCOC(=O)N1C(=O)[C@@]2(c3ccccc31)[C@H](c1ccccc1OCCO)N1[C@H](c3ccccc3)[C@H](c3ccccc3)OC(=O)[C@H]1[C@@H]2C(=O)N1CCN(c2ncccn2)CC1 | 17 | . | . | . | .
C[C@@H]1CN([C@H](C)CO)C(=O)c2cccc(NC(=O)c3ccc(-c4nccs4)cc3)c2O[C@@H]1CN(C)CC1CC1 | -5 | . | . | . | .
Cc1cc(/C=N/NC(=O)c2ccccn2)c(C)n1-c1cccc([N+](=O)[O-])c1 | 68* | -31 | -1 | 1 | 2
COc1ccccc1NC(=O)N1CC[C@@H]2[C@H]1c1cc(-c3ccc(F)cc3)ccc1N(C)[C@@H]2CO | 7 | . | . | . | .
CCC(=O)N(C)C[C@@H]1Oc2ncc(-c3ccc(C)cc3)cc2C(=O)N([C@H](C)CO)C[C@H]1C | -26 | . | . | . | .
C[C@H]1CN([C@@H](C)CO)C(=O)c2cc(NC(=O)Nc3ccc(F)cc3)ccc2O[C@H]1CN(C)Cc1ccncc1 | 2 | . | . | . | .
CC(C)c1cn(CC[C@H]2CC[C@@H](NS(=O)(=O)Cc3ccccc3)[C@H](CO)O2)nn1 | -18 | . | . | . | .
Cc1ccc(NCc2ccccc2O)cc1 | -8 | -8 | -2 | -1 | -2
CCCN(C)C[C@H]1Oc2ncc(-c3ccccc3)cc2C(=O)N([C@@H](C)CO)C[C@H]1C | 1 | . | . | . | .
O=C(O)c1ccccc1/C=N/NC(=O)c1cc(-c2ccco2)nc2ccccc12 | 6 | 49* | 3 | 9 | 8
O=S(=O)(O)c1ccc(Cl)c(Cl)c1 | 0 | -10 | 0 | 1 | -4
Cn1c(C(=O)Nc2ccc3c(c2)OCCO3)cc2sccc21 | 7 | 5 | -3 | -7 | -5
O=C(O)c1ccccc1-c1ccc(/C=c2\sc3nc4cc(Br)cnc4n3c2=O)o1 | 50* | -29 | -4 | 26 | .
O=C1N=C(N2CCC(Cc3ccccc3)CC2)S/C1=C/c1cn[nH]c1-c1ccccc1 | . | 16 | 4 | 41* | -4
COc1cc(-c2nnc(NC(=O)CS(=O)(=O)c3ccc(C)cc3)o2)cc(OC)c1OC | 45* | 5 | 3 | 11 | 5
CC(C)c1ccc(/C=N/NC(=O)c2cccc(S(=O)(=O)N3CCOCC3)c2)cc1 | -7 | 7 | -3 | -5 | 5
CCOc1cc(/C=N/NC(=O)c2ccccc2OCc2ccc(F)cc2)ccc1O | . | 12 | -4 | 10 | 0
CN(C)S(=O)(=O)c1ccc(NC(=O)/C=C/c2ccccc2Cl)cc1 | 32 | -3 | 2 | -3 | -22
CCOC(=O)C1CCN(Cc2ccc(O)c3ncccc23)CC1 | 69* | 15 | 2 | -3 | 1
CCOc1ccccc1-n1c(SCC(N)=O)nnc1-c1ccccc1 | 8 | 3 | 1 | -4 | 4
Cc1[nH]n(-c2ccccc2)c(=O)c1N=Nc1c(O)cc(S(=O)(=O)N(C)C)c2ccccc12 | 13 | -87 | 16 | 56* | 31*
O=C(Cc1ccncc1)NCC[C@H]1CC[C@@H](NC(=O)C2CCCCC2)[C@@H](CO)O1 | 4 | . | . | . | .
COc1cc(NS(=O)(=O)c2ccc(NC(=O)/C(=C\c3ccccc3OC)NC(=O)c3ccccc3)cc2)nc(OC)n1 | 1 | 1 | 6 | 31* | -41
COCC(=O)N1C[C@H](C)[C@@H](OC)CN(C)C(=O)c2cc(NC(=O)Nc3cccc(F)c3)ccc2OC[C@H]1C | 1 | . | . | . | .
COc1ccccc1-c1ccc2c(c1)[C@H]1[C@H](CCN1S(=O)(=O)c1ccccc1F)[C@H](CO)N2 | 31 | . | . | . | .
SMILES | ARNT-TACC3 inh | Neddyl block | DAGLB inhibitor | NadD inh | sPLA2-III inh
Cc1nc2ccc(C(=O)N/N=C/c3cc([N+](=O)[O-])ccc3O)cc2[nH]1 | 14 | -13 | 2 | 3 | -9
CN1CCN(CCNC(=O)c2ccc3nc(-c4ccc(F)cc4)c(-c4ccc(F)cc4)nc3c2)CC1 | 11 | 51* | 4 | -10 | 3
Cc1ccc(C(=O)N/C(=C\c2ccc(-c3ccccc3[N+](=O)[O-])o2)C(=O)NCCN(C)C)cc1 | 22* | 11 | -1 | -1 | -7
CCC(=O)Nc1ccc2c(c1)C(=O)N(C)C[C@@H](OC)[C@H](C)CN(CC1CC1)[C@@H](C)CO2 | -8 | . | . | . | .
O=C(NNC(=S)Nc1ccc(F)c(Cl)c1)C1CC1 | -1 | -8 | 0 | 6 | 9
CCCC#Cc1cnc2c(c1)C(=O)N([C@@H](C)CO)C[C@@H](C)[C@@H](CN(C)C(=O)c1cccnc1)O2 | -9 | . | . | . | .
C#CCOCCOCCOCCNc1nc(N2CCN(C(=O)CCCCCCCCCCNC(=O)[C@@H](CCC(=O)O)n3cc(CCCCCN)nn3)CC2)nc(N2CCN(C(=O)CCCCCCCCCCNC(=O)[C@H]([C@@H](C)CC)n3cc(CCCCCN)nn3)CC2)n1 | 49* | -16 | 2 | 28 | .
CC(Nc1ccc2ccccc2c1)C(=O)N/N=C/c1ccncc1 (configuration not stated) | + | -62 | 2 | 3 | 3
Cc1ccc(N2CCN(C3=NC(=O)/C(=C\c4cn[nH]c4-c4ccccc4)S3)CC2)cc1 | 4 | 7 | 6 | 42* | 2
C[C@H]1CN([C@@H](C)CO)C(=O)Cc2cc(NC(=O)C3CC3)ccc2O[C@H]1CN(C)C(=O)Nc1ccc2c(c1)OCO2 | -6 | . | . | . | .
Nc1c2c(nc3ccn(Cc4ccccc4)c(=O)c13)CCC2 | 1 | 39* | -1 | -8 | -1
O=C(COC(=O)c1cccs1)Nc1nnc(-c2ccccc2)o1 | 61* | 19 | 1 | 4 | 12
Cc1cc(=O)n2[nH]c(-c3ccc(C(C)(C)C)cc3)cc2n1 | 33 | 34 | 3 | 1 | -25
O=C(CSc1ccc2nnc(-c3ccccn3)n2n1)NCc1ccco1 | 61* | 34 | 0 | 6 | 12
C[C@@H]1CN([C@@H](C)CO)C(=O)c2cccc(NC(=O)NC3CCCCC3)c2O[C@H]1CN(C)Cc1ccc(C(F)(F)F)cc1 | -1 | . | . | . | .
O=C(N/N=C/c1c[nH]c2ccccc12)c1[nH]c2ccc(Br)cc2c1-c1ccccc1 | 12 | . | -5 | 23 | 22*
COCCCNC(=O)c1ccc2c3c(onc13)-c1ccccc1C2=O | 31* | -70 | 17 | -6 | .
Cc1ccc(C(C)C)c(OCc2ccc(C(=O)N/N=C/c3ccc(O)cc3O)cc2)c1 | -4 | 44* | 1 | 14 | 8
COCC(=O)N(C)C[C@H]1Oc2cc(-c3ccc(C#N)cc3)ccc2S(=O)(=O)N([C@@H](C)CO)C[C@H]1C | 5 | . | . | . | .
CCC(CC)NC(=O)COC(=O)c1ccc(OCC(=O)Nc2ccccc2OC)c(OC)c1 | -19 | -9 | 0 | 5 | 0
CC(C)C#Cc1cnc2c(c1)C(=O)N([C@@H](C)CO)C[C@H](C)[C@@H](CN(C)C(=O)Cc1ccccn1)O2 | -3 | . | . | . | .
CC(NNC(=S)N1CCN(c2ccccn2)CC1)c1nccc2ccccc12 (configuration not stated) | 63* | 0 | 4 | 5 | 13
CCCS(=O)(=O)Nc1cccc(-c2nc3cccnc3s2)c1 | 46* | 24 | 0 | 2 | -11
CCOc1cc2nc(-c3ccc(OC)c(OC)c3)nc(NCCCN3CCOCC3)c2cc1OC | 55* | 38 | 1 | -4 | -6
CC(/C=C(\NC(=O)c1ccccc1)C(=O)N=Nc1c(O)[nH]c2ccc(C)cc12)=C\c1ccccc1 | -4 | -2 | 23 | 39* | -3

From PubChem BioAssay
